Laboratory results as given in ChEMBL document CHEMBL3988442, “University of Dundee, Small-Polar-MMV Screening Library” (2021).

Target: AMP-activated protein kinase, AMPK (Homo sapiens) (UniProt P54646+O43741+P54619+Q9UGJ0+Q9Y478+Q13131+Q9UGI9)
Test: AMP-dependent Kinase enzyme assay. An in vitro enzyme assay that detects ADP turnover that is directly proportional to AMPK activity. This uses naive AMPK that is activated during the assay with MK-8722
Type: functional
Set-up: scale not given: direction of the effect not stated beside the values
Details: 30 µM

Q: With `Cn1ccc(C(=O)N2CCCC2c2cc(CCO)[nH]n2)n1` (centres undefined) as the molecule, how does the Percent Effect read?
A: 21.2%

Q: `CC(CNC(=O)c1cc(Cn2cnc3ccccc32)[nH]n1)N1CCCC1` (centres undefined) was tested. Which Percent Effect did it give?
A: -5.09%

Q: `CN(C(=O)c1ccccc1N(C)S(C)(=O)=O)c1ccc(C(C)(C)C)cc1` was tested. Which Percent Effect did it give?
A: 6.59%

Q: With `CC(=O)NCC(=O)N1CCCC(C(=O)c2ccc(C(C)(C)C)cc2)C1` (centres undefined) as the molecule, how does the Percent Effect read?
A: 7.51%

Q: `CCC[C@H]1CN(Cc2cc(C#N)n(C)c2C)C[C@@H]1N(C)C` was tested. Which Percent Effect did it give?
A: 2.21%

Q: For `Cc1ccc(-n2cc(C(=O)NCc3nnc4n3CCCCC4)nn2)cc1`, which Percent Effect is on record?
A: 5.45%

Q: Which Percent Effect does the source give for `Cn1cc(CN2CCCC(O)C2)c(-c2ccccc2F)n1` (centres undefined) here?
A: 5.23%

Q: `O=S(=O)(c1cccnc1)N1CCCCC1CCN1CCOCC1` (centres undefined) was tested. Which Percent Effect did it give?
A: 16.1%

Q: How did the Percent Effect turn out when `COc1cc2c(cc1CNCc1cccnc1OC)OC(C)C2` (centres undefined) was run?
A: 0.485%

Q: `Cc1ccccc1CCC1CCCN(C(=O)Cc2cc(=O)[nH]c(N)n2)C1` (centres undefined) was tested. Which Percent Effect did it give?
A: -3.84%

Q: With `COc1cc(N(C)CCCn2nc(C)cc2C)ncn1` as the molecule, how does the Percent Effect read?
A: 13.8%

Q: With `Cc1ccc(C2CSCCN2CCS(C)(=O)=O)cc1` (centres undefined) as the molecule, how does the Percent Effect read?
A: -3.45%

Q: For `Cc1c(CN2CCc3[nH]cnc3C2C2CC2)[nH]c2ccc(F)cc12` (centres undefined), which Percent Effect is on record?
A: 3.62%

Q: For `Cc1cc(C)n(CC2CCN(CC(O)COc3ccccc3)CC2)n1` (centres undefined), which Percent Effect is on record?
A: 2.9%

Q: With `COc1cc(CN(C)[C@@H]2COC[C@H]2c2ccc(F)cc2)cc(OC)c1` as the molecule, how does the Percent Effect read?
A: -11.5%

Q: Which Percent Effect does the source give for `CC(C(=O)NCC(C)(C)c1ccc2c(c1)OCO2)n1ccnc1` (centres undefined) here?
A: 0.66%

Q: For `CCC[C@@H]1CN(Cc2ccc(C(F)(F)F)nc2)C[C@H]1NS(C)(=O)=O`, which Percent Effect is on record?
A: 4.44%

Q: How did the Percent Effect turn out when `O=C(c1ccc(Cl)s1)N1CCCn2nc(CN3CC[C@H](F)C3)cc2C1` was run?
A: 3.24%

Q: Which Percent Effect does the source give for `CCC(C(=O)N(Cc1ccccc1OC)C1CC1)n1cccn1` (centres undefined) here?
A: 0.528%

Q: With `COc1cccc2c1OCC(Cc1cc(C(=O)N3CCCC3)ccn1)C2` (centres undefined) as the molecule, how does the Percent Effect read?
A: 5.36%

Q: For `CC(C)(C)NC(=O)CNc1ncc(Br)cn1`, which Percent Effect is on record?
A: 7.93%

Q: `Fc1ccc(COCC2CCN(Cc3ccccn3)CC2)cc1` was tested. Which Percent Effect did it give?
A: 1.48%

Q: With `CC(C)CN(CC(F)(F)F)S(=O)(=O)c1cc(C(N)=O)n(C)c1` as the molecule, how does the Percent Effect read?
A: -3.17%

Q: With `CCCN(CCC)C(=O)CN1CCCC1C(=O)N(C)C` (centres undefined) as the molecule, how does the Percent Effect read?
A: -3.78%

Q: With `CCc1ccc2nc(C)cc(C(=O)NC3CCCCNC3=O)c2c1` (centres undefined) as the molecule, how does the Percent Effect read?
A: -6.44%

Q: `CN(CCc1ccccn1)c1cnn(C)c(=O)c1Br` was tested. Which Percent Effect did it give?
A: -11.5%

Q: Which Percent Effect does the source give for `Cc1nc(N(C)C)cc(C2(C)CCCNC2)n1` (centres undefined) here?
A: 10.2%

Q: With `CCCc1nc(NC2(COC)CCCC2)c2cnn(C)c2n1` as the molecule, how does the Percent Effect read?
A: 7.33%

Q: How did the Percent Effect turn out when `Cc1ccc(S(=O)(=O)Cc2nsc(N(C)C)n2)c(C)c1` was run?
A: -0.477%

Q: `CCS(=O)(=O)N1CCCN(CCCOC)CC1` was tested. Which Percent Effect did it give?
A: 19%

Q: For `CCn1nc(C(C)C)cc1C(=O)NCC1CCCN(c2ccccn2)C1` (centres undefined), which Percent Effect is on record?
A: 6.64%

Q: Which Percent Effect does the source give for `CC(C)N(C)C(=O)C1CCN(Cc2cnc3ccccn23)CC1` here?
A: -1.05%

Q: Which Percent Effect does the source give for `CC(C)CN1C[C@@H](C(=O)O)C[C@@H](C(=O)NCc2ccncc2)C1` here?
A: -2.13%

Q: Which Percent Effect does the source give for `CC(C)N(CC(=O)Nc1cccc(C#N)c1)C1CC1` here?
A: 0.161%

Q: For `CC(C)c1nn(C)cc1CNCc1cccc(N(C)C)c1`, which Percent Effect is on record?
A: -15.4%

Q: With `CC(C)c1nnc2n1CCN(Cc1cc(Cl)c3c(c1)OCCO3)C2` as the molecule, how does the Percent Effect read?
A: 11.8%

Q: How did the Percent Effect turn out when `Cc1cc(NC(=O)N2CCC[C@@H]2CO)nn1-c1cccc(Cl)c1` was run?
A: -3.24%

Q: `NC(=O)C1(Cc2ccccc2-c2cncnc2)CCCNC1` (centres undefined) was tested. Which Percent Effect did it give?
A: 3.1%

Q: Which Percent Effect does the source give for `CS(=O)(=O)NCC1(O)CCCN(C(=O)CCn2cc(Cl)cn2)CC1` (centres undefined) here?
A: -0.47%
